Measurements: PubChem BioAssay (NCATS)
Records with an inconclusive call do not appear. Activity calls are given as the source filed them. Calls come from the whole dose curve; as a rule, active = well fitted curve in the direction sought with a large enough effect; inconclusive = small, poorly fitted or top-dose-only effect, or another doubt; inactive = no such curve, though single readings can be large; an effect the other way counts as inactive or inconclusive.

Experiments:
[1] = qHTS of pediatric cancer cell lines to identify multiple opportunities for drug repurposing: Primary screen for A673 cells (AID 1347092); conditions: A673 Ewing sarcoma viability, CellTiter-Glo ATP luminescence, 48 h; series mostly up to 46 µM; note: nearly all actives have a fitted effect of over 45% in size; note: potency is the fitted concentration of half-maximal effect; for activity change, negative = cytotoxic: % is set by controls: 0 for no effect and ±100 for the full control effect
In short: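 A673 cells (500-1,000 cells/well in growth media) were pre-incubated 5 h at 37 degrees C, then exposed to compounds for 48 h. Viability was read as CellTiter-Glo luminescence; concentration-response curves came directly from the primary screen.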

[2] = qHTS of pediatric cancer cell lines to identify multiple opportunities for drug repurposing: Primary screen for SK-N-MC cells (AID 1347093); conditions: SK-N-MC viability, CellTiter-Glo luminescence, 48 h; series mostly up to 46 µM; note: potency is the fitted concentration of half-maximal effect;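 for activity change, negative = cytotoxic: plate controls were DMSO neutral control for no effect and bortezomib for full effect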
In short: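 Metabolically active cells were quantified by ATP-dependent luminescence (CellTiter-Glo, 15 min at room temperature) following 48 h treatment. Cells had been plated at 500-1,000 per well and settled for 5 h beforehand.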

[3] = qHTS of pediatric cancer cell lines to identify multiple opportunities for drug repurposing: Primary screen for BT-37 cells (AID 1347094); conditions: BT-37 viability, CellTiter-Glo luminescence, 48 h; series mostly up to 57.3 µM; note: potency is the fitted concentration of half-maximal effect;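 for activity change, negative = cytotoxic: plate controls were DMSO for no effect and bortezomib for full effect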
In short: (§1)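 Phenotypic viability qHTS, 48 h compound exposure, CellTiter-Glo luminescence read-out; multi-concentration dosing so that potency and efficacy derive directly from the primary screen's curves.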

[4] = qHTS of pediatric cancer cell lines to identify multiple opportunities for drug repurposing: Primary screen for NB-EBc1 cells (AID 1347095); conditions: NB-EBc1 neuroblastoma viability, CellTiter-Glo luminescence, 48 h; series mostly up to 46 µM; note: potency is the fitted concentration of half-maximal effect;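 for activity change, negative = cytotoxic: plate controls were DMSO neutral control for no effect and bortezomib for full effect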
In short: as §1

[5] = qHTS of pediatric cancer cell lines to identify multiple opportunities for drug repurposing: Primary screen for U-2 OS cells (AID 1347096); conditions: U-2 OS viability, CellTiter-Glo luminescence, 48 h; series mostly up to 46 µM;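 note: plate controls were DMSO wells for no effect and bortezomib positive control wells for full effect; nearly all actives have a fitted effect of over 50% in size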
In short: (§2)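 Cells (500-1,000/well) rested 5 h, then received compounds for 48 h; metabolically active cells were measured by CellTiter-Glo luminescence. Final concentrations spanned up to 46 µM (MIPE, 11-point) or 0.59 nM-46 µM (NPC, 8-point) in primary screens, 11-point in follow-ups.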

[6] = qHTS of pediatric cancer cell lines to identify multiple opportunities for drug repurposing: Primary screen for Saos-2 cells (AID 1347097); conditions: Saos-2 viability, CellTiter-Glo ATP luminescence, 48 h; series mostly up to 46 µM; note: nearly all actives have a fitted effect of over 40% in size; note: potency is the fitted concentration of half-maximal effect; for activity change, negative = cytotoxic: % is set by controls: 0 for no effect and ±100 for the full control effect
In short: as §1

[7] = qHTS of pediatric cancer cell lines to identify multiple opportunities for drug repurposing: Primary screen for SK-N-SH cells (AID 1347098); conditions: SK-N-SH viability, CellTiter-Glo luminescence, 48 h; series mostly up to 57 µM; note: nearly all actives have a fitted effect of over 65% in size; note: potency is the fitted concentration of half-maximal effect;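 for activity change, negative = cytotoxic: DMSO served as neutral control and bortezomib at 2.3 µM as positive control; % is set by controls: 0 for no effect and ±100 for the full control effect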
In short: as §2

[8] = qHTS of pediatric cancer cell lines to identify multiple opportunities for drug repurposing: Primary screen for NB1643 cells (AID 1347099); conditions: NB1643 neuroblastoma viability, CellTiter-Glo luminescence, 48 h; series mostly up to 46 µM;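 note: plate controls were DMSO neutral control for no effect and bortezomib positive control for full effect; nearly all actives have a fitted effect of over 50% in size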
In short: as §1

[9] = qHTS of pediatric cancer cell lines to identify multiple opportunities for drug repurposing: Primary screen for LAN-5 cells (AID 1347100); conditions: LAN-5 neuroblastoma viability, CellTiter-Glo luminescence, 48 h; series mostly up to 46 µM; note: potency is the fitted concentration of half-maximal effect;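 for activity change, negative = cytotoxic: plate controls were DMSO neutral control for no effect and bortezomib positive control for full effect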
In short: as §2

[10] = qHTS of pediatric cancer cell lines to identify multiple opportunities for drug repurposing: Primary screen for Rh18 cells (AID 1347102); conditions: Rh18 rhabdomyosarcoma viability, CellTiter-Glo luminescence, 48 h; series mostly up to 46 µM; note: nearly all actives have a fitted effect of over 65% in size; note: potency is the fitted concentration of half-maximal effect; for activity change, negative = cytotoxic: % is set by controls: 0 for no effect and ±100 for the full control effect
In short: as §2

[11] = qHTS of pediatric cancer cell lines to identify multiple opportunities for drug repurposing: Primary screen for RD cells (AID 1347104); conditions: RD rhabdomyosarcoma viability, CellTiter-Glo luminescence, 48 h; series mostly up to 46 µM;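 note: plate controls were DMSO for no effect and bortezomib for full effect; nearly all actives have a fitted effect of over 55% in size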
In short: as §1

[12] = qHTS of pediatric cancer cell lines to identify multiple opportunities for drug repurposing: Primary screen for MG 63 (6-TG R) cells (AID 1347105); conditions: MG 63 (6-TG R) viability, CellTiter-Glo, 48 h; series mostly up to 46 µM; note: % is set by controls: 0 for no effect and ±100 for the full control effect; nearly all actives have a fitted effect of over 50% in size
In short: as §1

[13] = qHTS of pediatric cancer cell lines to identify multiple opportunities for drug repurposing: Primary screen for Rh30 cells (AID 1347107); conditions: Rh30 rhabdomyosarcoma viability, CellTiter-Glo luminescence, 48 h; series mostly up to 46 µM; note: nearly all actives have a fitted effect of over 75% in size; note: potency is the fitted concentration of half-maximal effect
In short: as §2

[14] = qHTS of pediatric cancer cell lines to identify multiple opportunities for drug repurposing: Primary screen for Rh41 cells (AID 1347108); conditions: Rh41 rhabdomyosarcoma viability, CellTiter-Glo luminescence, 48 h; series mostly up to 46 µM; note: nearly all actives have a fitted effect of over 70% in size; note: potency is the fitted concentration of half-maximal effect;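 for activity change, negative = cytotoxic: luminescence drop marks cytotoxic hits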
In short: as §1

[15] = qHTS of pediatric cancer cell lines to identify multiple opportunities for drug repurposing: Primary screen for control Hh wild type fibroblast cells (AID 1347106); conditions: Hh wild-type fibroblast viability, CellTiter-Glo luminescence, 48 h; series mostly up to 46 µM;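 note: % is set by controls: 0 for no effect and ±100 for the full control effect; a drop in luminescence marks cytotoxicity and a rise apparent proliferation; nearly all actives have a fitted effect of over 55% in size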
In short: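 Viability after 48 h compound treatment at 37C, 500-1,000 cells/well, read as ATP luminescence with CellTiter-Glo. Primary screens used 11-point (MIPE, 0.78 nM-46 µM) or 8-point (NPC, 0.59 nM-46 µM) final concentrations; follow-up screens used 11-point dilutions.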

[16] = qHTS of pediatric cancer cell lines to identify multiple opportunities for drug repurposing: Confirmatory screen for NB1643 cells (AID 1347109); conditions: NB1643 neuroblastoma cell viability; series mostly up to 45.9 µM;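 note: plate controls were DMSO for no effect and bortezomib for full effect; nearly all actives have a fitted effect of over 45% in size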
In short: as §2

[17] = qHTS of pediatric cancer cell lines to identify multiple opportunities for drug repurposing: Confirmatory screen for A673 cells (AID 1347110); conditions: A673 Ewing sarcoma cell viability; series mostly up to 45.9 µM;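 note: plate controls were DMSO neutral control for no effect and bortezomib positive control for full effect; nearly all actives have a fitted effect of over 65% in size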
In short: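 A673 cells seeded at 500-1,000 cells/well, rested 5 h, then dosed; primary MIPE 11-point (0.78 nM to 46 µM), NPC (0.59 nM to 46 µM); confirmatory 11-point. CellTiter-Glo luminescence after 48 h.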

[18] = qHTS of pediatric cancer cell lines to identify multiple opportunities for drug repurposing: Primary screen for OHS-50 cells (AID 1347103); conditions: OHS-50 osteosarcoma viability, CellTiter-Glo luminescence, 48 h; series mostly up to 57.3 µM; note: nearly all actives have a fitted effect of over 40% in size; note: potency is the fitted concentration of half-maximal effect;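 for activity change, negative = cytotoxic: plate controls were DMSO neutral control for no effect and bortezomib positive control for full effect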
In short: as §2

[19] = qHTS of pediatric cancer cell lines to identify multiple opportunities for drug repurposing: Primary screen for BT-12 cells (AID 1347101); conditions: BT-12 viability, CellTiter-Glo luminescence, 48 h; series mostly up to 57.3 µM; note: nearly all actives have a fitted effect of over 25% in size; note: potency is the fitted concentration of half-maximal effect;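 for activity change, negative = cytotoxic: plate controls were DMSO for no effect and bortezomib positive control for full effect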
In short: as §2

C[C@]12CC[C@H]3[C@@H](CCC4=CC(=O)CC[C@@]43C)[C@@H]1CC[C@@H]2C(=O)CO
inactive: Potency [1] | Potency [2] | Potency [3] | Potency [4] | Potency [5] | Potency [6] | Potency [7] | Potency [8] | Potency [9] | Potency [10] | Potency [11] | Potency [12] | Potency [13] | Potency [14]

CCCCC(=O)O[C@]1(C(=O)CO)CC[C@H]2[C@@H]3CCC4=CC(=O)CC[C@]4(C)[C@H]3[C@@H](O)C[C@@]21C
inactive: Potency [1] | Potency [2] | Potency [3] | Potency [4] | Potency [5] | Potency [6] | Potency [7] | Potency [8] | Potency [9] | Potency [10] | Potency [11] | Potency [12] | Potency [15] | Potency [13] | Potency [14] | Potency [16] | Potency [17]

CC(=O)[C@H]1CC[C@H]2[C@@H]3C[C@H](C)C4=CC(=O)CC[C@]4(C)[C@H]3[C@@H](O)C[C@]12C
inactive: Potency [1] | Potency [2] | Potency [3] | Potency [4] | Potency [5] | Potency [6] | Potency [7] | Potency [8] | Potency [9] | Potency [10] | Potency [11] | Potency [12] | Potency [15] | Potency [13] | Potency [14] | Potency [17]

C[C@H]1[C@H](NC(=O)/C(=N/OC(C)(C)C(=O)O)c2csc(N)n2)C(=O)N1S(=O)(=O)O (stereo in doubt)
inactive: Potency [1] | Potency [2] | Potency [3] | Potency [4] | Potency [5] | Potency [6] | Potency [7] | Potency [8] | Potency [9] | Potency [10] | Potency [18] | Potency [11] | Potency [12] | Potency [15] | Potency [13] | Potency [14]

CC1(C)O[C@@H]2C[C@H]3[C@@H]4CCC5=CC(=O)CC[C@]5(C)[C@@]4(F)[C@@H](O)C[C@]3(C)[C@]2(C(=O)CCl)O1
inactive: Potency [1] | Potency [2] | Potency [3] | Potency [4] | Potency [5] | Potency [6] | Potency [7] | Potency [8] | Potency [9] | Potency [10] | Potency [11] | Potency [12] | Potency [15] | Potency [13] | Potency [14] | Potency [16] | Potency [17]

CCn1cc(C(=O)O)c(=O)c2cnc(N3CCCC3)nc21
inactive: activity change, negative = cytotoxic [1] -17.7% [at 9.22 µM] | activity change, negative = cytotoxic [2] -9.99% [at 9.22 µM] | activity change, negative = cytotoxic [3] 0.276% [at 11.5 µM] | activity change, negative = cytotoxic [4] -3.37% [at 9.22 µM] | activity change, negative = cytotoxic [5] 4.46% [at 9.22 µM] | activity change, negative = cytotoxic [6] 0.0364% [at 9.22 µM] | activity change, negative = cytotoxic [8] 1.66% [at 9.22 µM] | activity change, negative = cytotoxic [9] -2.09% [at 9.22 µM] | activity change, negative = cytotoxic [19] 1.9% [at 11.5 µM] | activity change, negative = cytotoxic [10] 15.8% [at 9.22 µM] | activity change, negative = cytotoxic [18] -0.536% [at 11.5 µM] | activity change, negative = cytotoxic [11] -0.58% [at 9.22 µM] | activity change, negative = cytotoxic [12] -14.9% [at 9.22 µM] | activity change, negative = cytotoxic [15] 4.15% [at 9.22 µM] | activity change, negative = cytotoxic [13] 8.92% [at 9.22 µM] | activity change, negative = cytotoxic [14] 12.6% [at 9.22 µM]

CCCCCCCCCCCCCCCC[N+](C)(C)CCN(Cc1ccc(OC)cc1)c1ncccn1
active: Potency [1] 16.8 µM | Potency [2] 13.3 µM | Potency [3] 24.6 µM | Potency [6] 15 µM | Potency [7] 27.3 µM | Potency [9] 23.7 µM | Potency [19] 7.77 µM | Potency [10] 13.3 µM | Potency [18] 6.92 µM | Potency [13] 16.8 µM | Potency [14] 16.8 µM

CCOC(=O)/C=C(C)/C=C/C=C(C)/C=C/c1c(C)cc(OC)c(C)c1C
inactive: Potency [1] | Potency [3] | Potency [4] | Potency [5] | Potency [6] | Potency [7] | Potency [8] | Potency [9] | Potency [10] | Potency [11] | Potency [12] | Potency [15] | Potency [13] | Potency [14]

N[C@H](Cc1c[nH]c2ccccc12)C(=O)O
inactive: Potency [1] | Potency [2] | Potency [3] | Potency [4] | Potency [5] | Potency [7] | Potency [8] | Potency [9] | Potency [10] | Potency [18] | Potency [11] | Potency [12] | Potency [15] | Potency [13] | Potency [14]

Cc1ccccc1C(=O)Nc1ccc(C(=O)N2CCCC(N(C)C)c3ccccc32)cc1 (stereo unspecified)
active: Potency [1] 8.41 µM | Potency [2] 6.68 µM | Potency [4] 2.99 µM | Potency [6] 6.68 µM | Potency [9] 18.8 µM | Potency [18] 21.9 µM | Potency [14] 16.8 µM
inactive: Potency [5] | Potency [15] | Potency [13]

CCCCN1CCCC1C(=O)Nc1c(C)cc(C)cc1C (stereo unspecified)
inactive: Potency [1] | Potency [2] | Potency [3] | Potency [4] | Potency [5] | Potency [7] | Potency [8] | Potency [9] | Potency [19] | Potency [10] | Potency [11] | Potency [12] | Potency [15] | Potency [13] | Potency [14]
